BAZ2B inh = qHTS Assay for Inhibitors of BAZ2B | Bromodomain adjacent to zinc finger domain protein 2B (Homo sapiens), Q9UIF8 | AlphaScreen BAZ2B-H3K14Ac peptide displacement | Potency, µM (highest dose often 114 µM), inactives show at the highest dose activity change, negative = inhibition, actives largely listed as inhibitors | 360,000 tested, 4.4% active | AID 504333, 2011; also: % is scaled to controls: 0 for no effect and ±100 for the full control effect; nearly all actives have a fitted effect of over 60% in size
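Complex of BAZ2B and biotin-H3K14Ac (50 nM apiece) forms over 30 min at RT, then faces library compounds up to 110 uM for another 30 min; AlphaScreen beads added, 20 min dark incubation, luminescence read.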
JMJD2A Tudor inh = qHTS Assay for Inhibitors of JMJD2A-Tudor Domain; 390,000 tested, 4.4% active; AID 504339, 2011; AlphaScreen JMJD2A-Tudor / H3K4me3 peptide binding; Potency, µM (highest dose often 114 µM), for inactives: top-dose activity change, negative = inhibition, usual class: inhibitors; Lysine-specific demethylase 4A (Homo sapiens), O75164; also: % is scaled to controls: 0 for no effect and ±100 for the full control effect; nearly all actives have a fitted effect of over 50% in size
G9a block = qHTS Assay for Inhibitors of Histone Lysine Methyltransferase G9a; 350,000 tested, 8.8% active; Histone-lysine N-methyltransferase EHMT2 (Homo sapiens), Q96KQ7; Potency, µM (series often up to 102 µM), for the others: top-dose activity, negative = inhibition, most hits filed as inhibitors; AID 504332, 2011; G9a H3K9 monomethylation, AlphaScreen, 2 h; also: % is scaled to controls: 0 for no effect and ±100 for the full control effect; nearly all actives have a fitted effect of over 75% in size
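Step 1: enzyme (final 20 nM) with compound, 15 min RT. Step 2: substrate peptide 500 nM and SAM 20 uM, 2 h RT. Step 3: anti-H3K9me1 antibody and AlphaScreen beads, 10 min, then plate read.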
HP1b chromo inh = HTS for Inhibitors of HP1-beta Chromodomain Interactions with Methylated Histone Tails | AlphaScreen HP1-beta / biotin-H3K9me3 peptide binding | Potency, µM (doses to about 114 µM), inactives show at the top dose activity change, negative = inhibition, hits mostly inhibitors | AID 540317, 2011 | 390,000 tested, 0.56% active; also: nearly all actives have a fitted effect of over 70% in size
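Compound inhibition of the preformed complex between 50 nM HP1-beta and 50 nM biotinylated H3K9me3 peptide was read by AlphaScreen. Buffer was PBS pH 7.4 with 0.01% Tween-20. Incubations ran 30 min at room temperature, with 10 ug/mL donor/acceptor beads.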
Sfp PPTase inh = qHTS Assay for Inhibitors of Bacillus subtilis Sfp phosphopantetheinyl transferase (PPTase). Biochemical Sfp PPTase activity, qHTS. Potency, µM, inactives show largest response in the series, negative = inhibition, actives largely listed as inhibitors. 310,000 tested, 3.5% active. AID 1490, 2009;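 also: the enzyme is Sfp with the accession as filed and its product quenches rhodamine fluorescence; 0% = enzyme reaction without inhibitor and -100% = no enzyme wells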
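With Hepes-Na pH 7.6 buffer containing 10 mM MgCl2, Sfp (15 nM) modified BHQ-2-YbbR (12.5 uM) using rhodamine-CoA (5 uM). Two reads 30 minutes apart at 525/598 nm yielded each well's rate.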
L3MBTL1 inh = qHTS Assay for the Inhibitors of L3MBTL1 | Lethal(3)malignant brain tumor-like protein 1 (Homo sapiens), Q9Y468 | AlphaScreen L3MBTL1–H3K9me1 peptide binding | Potency, µM (highest dose often 57.1 µM), for the others: at the top dose activity, negative = inhibition, actives largely listed as inhibitors | 230,000 tested, 0.66% active; also: % is scaled to controls: 0 for no effect and ±100 for the full control effect; nearly all actives have a fitted effect of over 60% in size
Target sequence (Q9Y468 whole entry, looked up): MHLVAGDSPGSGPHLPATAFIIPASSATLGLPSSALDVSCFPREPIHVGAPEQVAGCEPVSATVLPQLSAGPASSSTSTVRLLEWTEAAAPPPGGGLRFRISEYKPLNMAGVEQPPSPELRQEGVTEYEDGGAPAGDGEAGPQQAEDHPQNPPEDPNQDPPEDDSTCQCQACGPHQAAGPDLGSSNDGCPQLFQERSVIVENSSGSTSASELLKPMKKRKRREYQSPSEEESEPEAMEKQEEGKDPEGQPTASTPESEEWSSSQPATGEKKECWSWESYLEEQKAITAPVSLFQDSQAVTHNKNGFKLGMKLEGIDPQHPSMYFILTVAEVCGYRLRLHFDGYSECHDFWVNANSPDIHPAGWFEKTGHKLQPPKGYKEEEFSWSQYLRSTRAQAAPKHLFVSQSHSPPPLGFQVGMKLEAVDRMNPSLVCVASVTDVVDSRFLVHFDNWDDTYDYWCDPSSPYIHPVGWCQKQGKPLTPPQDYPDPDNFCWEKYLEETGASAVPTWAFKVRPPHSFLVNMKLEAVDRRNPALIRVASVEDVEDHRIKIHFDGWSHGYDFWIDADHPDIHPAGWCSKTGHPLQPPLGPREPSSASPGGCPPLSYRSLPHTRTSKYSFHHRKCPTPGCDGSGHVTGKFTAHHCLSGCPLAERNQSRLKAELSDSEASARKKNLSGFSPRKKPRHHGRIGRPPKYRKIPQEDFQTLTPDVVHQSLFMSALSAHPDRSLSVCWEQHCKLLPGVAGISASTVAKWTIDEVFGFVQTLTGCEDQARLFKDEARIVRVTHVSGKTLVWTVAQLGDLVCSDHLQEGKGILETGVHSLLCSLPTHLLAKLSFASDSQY
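First, the protein-peptide complex forms for 30 min at room temperature (L3MBTL1 50 nM, biotinylated H3K9me1 peptide 75 nM). Next, compounds are pin-transferred and incubated 30 min. Finally, AlphaScreen beads are added and read after 30 min.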
An asterisk follows results filed as active; [ ] = another dose, or the depositor's remark. Most compounds without a hit are left out; they make up all but 12% or so of the library. Calls follow the shape of the dose curve; as a rule, active = well fitted curve in the direction sought with a large enough effect; inconclusive = small, poorly fitted or top-dose-only effect, or another doubt; inactive = no such curve, though single readings can be large; an effect the other way counts as inactive or inconclusive. Potency is read from the fitted curve at half-maximal effect.

Screening Cc1cccc(NC(=O)N2CCc3c(sc4c3CCCC4)C2c2ccc(F)cc2)c1 (centres undefined) returned BAZ2B inh -22%, JMJD2A Tudor inh -23%, G9a block -8%[59 µM] and HP1b chromo inh 4%.
`NC(=O)NC(c1ccccc1)c1ccccc1` gave BAZ2B inh -1%, JMJD2A Tudor inh -1%, G9a block -1%[59 µM], HP1b chromo inh 26% and Sfp PPTase inh 20%.
Screening CCOc1ccc(C2c3[nH]c4ccccc4c3CCN2C(=O)CCc2ccccc2)cc1 (centres undefined) returned BAZ2B inh 3%, JMJD2A Tudor inh inconclusive, G9a block -43%[59 µM] and HP1b chromo inh 20%[57 µM].
For CCNc1ccc(S(=O)(=O)NCCN(C)C)cc1[N+](=O)[O-] the results were JMJD2A Tudor inh 0%, G9a block -4%, HP1b chromo inh 9%, Sfp PPTase inh 8% and L3MBTL1 inh 3%.
Screening O=[N+]([O-])c1ccc(OCC(O)CN(CCO)CCO)cc1 (centres undefined) returned BAZ2B inh -7%, JMJD2A Tudor inh -10%, G9a block -18%[59 µM], HP1b chromo inh 24%, Sfp PPTase inh 6% and L3MBTL1 inh 9%.
For CCCNC(=S)N1CCN(C(c2ccccc2)c2ccccc2)CC1 the results were BAZ2B inh -10%, JMJD2A Tudor inh -13%, G9a block 13%, HP1b chromo inh 33%, Sfp PPTase inh -9% and L3MBTL1 inh -8%.
Screening COc1ccc(Cl)cc1S(=O)(=O)N1CCN(Cc2ccc3c(c2)OCO3)CC1 returned BAZ2B inh -28%, JMJD2A Tudor inh -31%, G9a block -2%[12.7 µM], HP1b chromo inh 9%, Sfp PPTase inh 5% and L3MBTL1 inh -3%.
`Cc1ccc(-c2nc(=S)c3c(n2Cc2ccco2)CCCC3)cc1` gave BAZ2B inh -18%, JMJD2A Tudor inh -4%, G9a block -44%[12.7 µM], HP1b chromo inh 69%, Sfp PPTase inh -49% and L3MBTL1 inh 5%.
Screening COc1cccc(NC(=O)Cn2nnc(C(=O)NCc3cccs3)c2N)c1 returned BAZ2B inh -24%, JMJD2A Tudor inh -1%, G9a block 5%, HP1b chromo inh 44% and Sfp PPTase inh 6%.
Screening O=C(NCc1ccccc1)c1cccc(OCC(=O)N2CCN(C(=O)c3ccco3)CC2)c1 returned BAZ2B inh inconclusive, JMJD2A Tudor inh 40µM*, G9a block 8.9µM*, HP1b chromo inh 0%, Sfp PPTase inh -6% and L3MBTL1 inh -6%.
Screening COCCNC(=O)CCc1ccc(S(=O)(=O)Nc2ccc(C)cc2)cc1 returned BAZ2B inh -1%, JMJD2A Tudor inh -20%, G9a block -50%[2.33 µM], HP1b chromo inh 5% and Sfp PPTase inh 79µM*.
COc1ccc(OC)c2sc(N(CCCN(C)C)C(=O)c3ccc(S(=O)(=O)N4CCc5ccccc5C4)cc3)nc12 was read as BAZ2B inh -12%, G9a block 8.9µM* and L3MBTL1 inh 2%.
For CCc1ccc2nc(N(CCCN(C)C)C(=O)c3ccc(S(=O)(=O)N4CCCc5ccccc54)cc3)sc2c1 the results were BAZ2B inh inconclusive, JMJD2A Tudor inh 45µM*, G9a block 40µM*, HP1b chromo inh inconclusive and Sfp PPTase inh 35µM*.
For CN1CCN(C(CNC(=O)C(=O)Nc2ccc3c(c2)OCO3)c2ccc(F)cc2)CC1 (centres undefined) the results were BAZ2B inh 7%, JMJD2A Tudor inh -24%, G9a block 50µM*, HP1b chromo inh -18% and L3MBTL1 inh -5%.
`NC1=NC(=O)C(CC(=O)Nc2ccc3c(c2)OCO3)S1` (centres undefined) gave BAZ2B inh -33%, JMJD2A Tudor inh -13%, G9a block 50µM*, HP1b chromo inh 28%, Sfp PPTase inh 14% and L3MBTL1 inh inconclusive.
O=C(O)c1cccc2c1/C(=N/Nc1ccc([N+](=O)[O-])cc1[N+](=O)[O-])c1ccccc1-2 was read as BAZ2B inh inconclusive, JMJD2A Tudor inh -23%, G9a block inconclusive, HP1b chromo inh -12% and Sfp PPTase inh 3%.
`COC(=O)c1c(NC(=O)CCC(=O)O)sc(Cc2ccccc2)c1C` gave BAZ2B inh inconclusive, JMJD2A Tudor inh 3%[11.4 µM], G9a block -25%, HP1b chromo inh 61% and Sfp PPTase inh 7%.
Screening NC1(C(=O)O)CC(C(=O)O)C1 (centres undefined) returned G9a block 4%[59 µM] and Sfp PPTase inh 50µM*.
`COC(=O)c1ccc(N=Cc2c(C(F)(F)F)[nH][nH]c2=O)cc1` gave BAZ2B inh -22%, JMJD2A Tudor inh -6%, G9a block -14%, HP1b chromo inh 22%, Sfp PPTase inh 9% and L3MBTL1 inh 11%.
`CCOC(=O)c1cc2c(=O)n3ccccc3nc2n(C)c1=NC(=O)c1c(-c2ccccc2Cl)noc1C` gave BAZ2B inh 9%, JMJD2A Tudor inh -15%, G9a block 32%[59 µM] and HP1b chromo inh 55%.
OC1OC[C@@H](O)[C@@H](O)[C@@H]1O (some centres undefined) was read as Sfp PPTase inh 0%.
`C=CCn1cn[nH]c1=S` gave BAZ2B inh inconclusive, JMJD2A Tudor inh inconclusive, G9a block 13µM*, HP1b chromo inh 43%, Sfp PPTase inh inconclusive and L3MBTL1 inh -2%[11.4 µM].
For Cc1ccc(CN2C(=O)c3ccccc3C2C(=O)NC2CCCCCC2)cc1 (centres undefined) the results were BAZ2B inh 1%, JMJD2A Tudor inh 2%, G9a block 0%[59 µM] and HP1b chromo inh 37%.
Cc1nc2nncn2c(NCc2ccc(Cl)cc2)c1C was read as BAZ2B inh -1%, JMJD2A Tudor inh 5%, G9a block 1%[59 µM] and HP1b chromo inh 46%.
Screening Cc1ccc(Cl)c2c1=NC(=O)C=2c1[nH]c(=S)[nH]c1O returned BAZ2B inh inconclusive, JMJD2A Tudor inh -26%, G9a block 7.9µM*, HP1b chromo inh inconclusive, Sfp PPTase inh 40µM* and L3MBTL1 inh -14%.
For C#CCn1c(/C=C/c2ccc(Cl)cc2)nc2ccccc21 the results were BAZ2B inh 112%, JMJD2A Tudor inh 104%, G9a block 161%[59 µM] and HP1b chromo inh 195%.
`COC(=O)C1=C(C)N(CCC2=CCCCC2)C(=O)C1` gave BAZ2B inh 8%, JMJD2A Tudor inh 50µM*, G9a block -2%[12.7 µM], HP1b chromo inh -5%, Sfp PPTase inh -8% and L3MBTL1 inh -1%.

High-throughput results (PubChem BioAssay)
